Screening data: PubChem, National Center for Advancing Translational Sciences (NCATS)
p53ts 39C kill = cytotoxicity in p53ts cells at nonpermissive temperature | H1299-p53A138V viability at 39C, ATP luminescence, 24 h | Potency, µM (doses to about 46.1 µM), hits mostly cytotoxic | 130,000 compounds, 1.5% hits; also: nearly all actives have a fitted effect of over 55% in size
p53ts 32C kill = kills p53ts cells at the permissive temperature. Potency, µM (top dose mostly 46.1 µM), most hits filed as cytotoxic. 130,000 compounds, 0.93% hits. H1299-p53A138V at 32C, ATP luminescence viability, 24 h. AID 924; also: nearly all actives have a fitted effect of over 55% in size
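H1299-p53 A138V cells (temperature-sensitive p53) exposed 24 h to up to 46 uM compound at 32C, where p53 is wild-type in conformation. Viability read as ATP luminescence and normalised to DMSO and 100 uM tamoxifen. AC50 fitted with the Hill equation.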
Peg3 imprint = induces erasure of genomic imprints in mouse ES cells; mouse ES Peg3-LacZ reporter, beta-gal luminescence, 40 h; Potency, µM (doses to about 60.7 µM), actives largely listed as activators; 110,000 compounds, 0.02% hits
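Readout: BetaGlo luminescence (5 min, room temp) for LacZ from the normally silent maternal Peg3 allele in female Peg3LacZ-Neo ES cells. Cells 300/well, 40 h, 37C, 5% CO2. Data normalized per plate to negative controls.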
IkB sig inh = suppresses IkB signaling in ABC-DLBCL reporter cells; Potency, µM (highest dose often 57.1 µM); 110,000 compounds, 0.04% hits; ABC-DLBCL IkBa-CBG/CBR dual luciferase ratio, 4 h; response scale: scaled: untreated 0%, proteasome inhibitor 100%; AID 445; active = well fitted curve in the direction sought with a large enough effect in the signal ratio, not every such curve was filed as active; inconclusive = small, poorly fitted or top-dose-only effect, or a change in a side signal; the % refers to the signal ratio;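 also: the direction sought is a rising ratio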
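Luminescence ratio of IκBα-fused green versus native red beetle luciferase in OCI-Ly3 cells, 4 h post-doxycycline with compound; red signal alone, scaled from basal (0%) to zero light (-100%), flagged nonspecific or cytotoxic effects.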
A number is an active result; n = inactive; u = inconclusive; x = not tested or not shown; [ ] = remark or other dose. In the library only some 1.7% were active in any assay of this set; here they are far more common. Unless noted, calls follow the shape of the dose curve; as a rule, active = well fitted curve in the direction sought with a large enough effect; inconclusive = small, poorly fitted or top-dose-only effect, or another doubt; inactive = no such curve, though single readings can be large; an effect the other way counts as inactive or inconclusive.

SMILES | p53ts 39C kill | p53ts 32C kill | Peg3 imprint | IkB sig inh
c1cnc(N2CCN(c3ncnc4c3oc3ccccc34)CC2)nc1 | n | n | n | n
O=C(O)C[C@H](Nc1ccccc1)C(=O)O | n[9.22 µM] | n[9.22 µM] | n[10.9 µM] | n[11.4 µM]
O=C(O)c1ccc2nc(-c3cc4cccc(O)c4oc3=O)[nH]c2c1 | u | 10µM | n[10.9 µM] | u
C=CCc1ccccc1OCC(O)CN1CCN(C(=O)OCC)CC1 (centres undefined) | n | n | n | n
CCNc1ncc2nc(-c3ccc(Cl)cc3)c(=O)n(-c3ccc(OC)cc3)c2n1 | n | n | n | n[11.4 µM]
O[C@@H](c1cc(C(F)(F)F)nc2c(Cl)cc(Cl)cc12)[C@@H]1CCCCN1 | n[9.22 µM] | n[9.22 µM] | x | n[11.4 µM]
CCOc1ccccc1NC(=O)c1c(NC(=O)c2cccc(C)c2)sc2c1CCCC2 | n | n | n[10.9 µM] | n
CC(=O)N1CCc2c(sc3c2c(=O)n(-c2cccc(Cl)c2)c(=O)n3Cc2ccc(F)cc2Cl)C1 | n | n | n[10.9 µM] | u
Oc1ccccc1-c1nc(-c2cccs2)c(-c2cccs2)[nH]1 | 25µM | u | n[10.9 µM] | u
Cc1cccc(N(C)C(CNS(=O)(=O)c2ccccc2)c2ccccc2)c1 (centres undefined) | 32µM | n | n[10.9 µM] | u
Cc1ccc(C)c(CN2C(=O)c3ccccc3S(=O)(=O)c3ccc(C(=O)NCCCN4CCCC(C)C4)cc32)c1 (centres undefined) | u | n | n[10.9 µM] | u
COc1ccc(-c2cc(C(F)(F)F)nc(S(=O)(=O)CCCC(=O)Nc3cccc(O)c3)n2)cc1OC | 3.2µM | u | n[10.9 µM] | u
Cc1ccc(CCNC(=O)c2ccc3c(c2)nc2n3CCOC2)cc1 | n | n | n[10.9 µM] | n
Cc1ccc(NC(=O)Cn2c(=O)n(-c3ccc(C)cc3)c(=O)c3ccc(C(=O)NCc4ccccc4Cl)cc32)cc1 | 1.3µM | 6.3µM | n[10.9 µM] | u
COc1cccc(NC(=O)Cn2c(SCC(=O)N3CCOCC3)nc3ccccc32)c1 | n | n | n | n
Nc1nc(Sc2ccc([N+](=O)[O-])c3nonc23)c2[nH]cnc2n1 | u | u | n[10.9 µM] | 4µM
C=C1C(=O)C=C2CN(C(=O)c3ccccc3)[C@@](Cc3ccc(OC)cc3)(C(=O)OC)[C@@H]12 | 20µM | 3.2µM | n | x
COc1ccc2c(c1OC)C(=O)N(c1cccc(C(F)(F)F)c1)C2 | u | u | n | n
CCN(CC)c1ccc2c(C)cc(=O)oc2c1 | n | n[1.84 µM] | n | n
CCOc1ccccc1NC(=O)c1nc(S(=O)(=O)Cc2cccc(C)c2)ncc1Cl | 3.2µM | 16µM | n[10.9 µM] | u
COc1ccccc1NC(=O)C1CCC(CNS(=O)(=O)c2ccc3c(c2)CC(C)N3C(C)=O)CC1 (centres undefined) | n | n | u | u
c1ccc(-c2cc(-c3nc(-c4ccccn4)no3)c3ccccc3n2)cc1 | n | n | n | n
CCOC(=O)CNC(=O)Nc1cc(C(=O)NCc2ccc(C(C)C)cc2)ccc1N1CCCC1 | n | n | n[10.9 µM] | n
C[C@H]1C[C@@H]2[C@H]3CCC4=CC(=O)C=C[C@@]4(C)[C@]3(Cl)[C@@H](Cl)C[C@]2(C)[C@]1(O)C(=O)COP(=O)(O)O | x | x | x | n[11.4 µM]
COc1ccccc1N1CCN(C(=O)c2cnn(C(C)(C)C)c2C2CCN(C(=O)OC(C)(C)C)CC2)CC1 | n | n | n[10.9 µM] | n
SMILES | p53ts 39C kill | p53ts 32C kill | Peg3 imprint | IkB sig inh
CCN(c1cccc(C)c1)C(CNS(=O)(=O)c1ccccc1)c1ccccc1 (centres undefined) | 13µM | n | n[10.9 µM] | u
CN(Cc1ccco1)c1ccnc(-c2cccc(NS(C)(=O)=O)c2)n1 | u | n | n | n[11.4 µM]
O=C(Cn1c(=O)oc2cc(Cl)ccc21)Nc1cccc(C(F)(F)F)c1 | n | n | n[10.9 µM] | n
O=C(CC(Nc1ccc(Cl)cc1)C(=O)O)c1ccccc1 (centres undefined) | u | 25µM | x | x
Cc1nc2c(C(=O)NC(C)c3ccccc3)cnn2c(C)c1Cc1ccccc1 (centres undefined) | 20µM | u | n[10.9 µM] | u
Cc1c(C(=O)N2CCc3ccccc3C2)sc2nc(-c3ccccc3)cn12 | n | n | n | u
CC(=O)n1nc(-c2ccco2)nc1SCc1ccccc1 | u | 13µM | n | n
C=CCSc1nc2ccccc2n1S(=O)(=O)c1ccc(C)cc1 | n | n | x | x
CCOc1ccc2nc(N3CCN(C(=O)CS(=O)(=O)c4ccc(F)cc4)CC3)sc2c1 | 6.3µM | 14µM | n[10.9 µM] | u
CC1CCCN(CCCNC(=O)c2ccc3c(c2)N(Cc2ccc(Cl)cc2)C(=O)c2ccccc2S3(=O)=O)C1 (centres undefined) | 10µM | u | n[10.9 µM] | u
Cc1cc(=O)n2[nH]c(-c3ccccc3)cc2n1 | n | n | n | n
CCc1nnc(NC(=O)c2nc(SCc3ccccc3F)ncc2Cl)s1 | n | n | n[10.9 µM] | u
Cc1cccc(-c2nnn3c2nc(NCc2ccc4c(c2)OCO4)c2ccccc23)c1 | 6.3µM | n | n[10.9 µM] | u
